Data as given in PubChem BioAssay (NCATS).
Records with an inconclusive call do not appear. Entries that show only a call come without a potency. Calls of active or inactive are those of the source. Calls follow the shape of the dose curve; as a rule, active = well fitted inhibition curve with a large enough effect; inconclusive = small, poorly fitted or top-dose-only effect; inactive = flat fitted curve, though single readings scatter.

Target: Calcium and integrin-binding protein 1 (Homo sapiens) (UniProt Q99828)
Assay: Primary qHTS for Identification of Calcium Integrin Binding Protein 1 (CIB1) Competitor (AID 1508620);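 also: GST tagged CIB1 binding a fluorescein labelled alphaIIb integrin peptide tracer; top concentration of the series differs between compounds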
Conditions: CIB1-GST / FITC-alphaIIb peptide fluorescence polarization; series mostly up to 114 µM
In short: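 CIB1-GST (1 uM final) and compound incubated 15 min at room temperature before adding FITC-alphaIIb peptide tracer (100 nM final). Competition for binding read by fluorescence polarization (ex 480, em 540) after another 15 min at room temperature.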

Calcium and integrin-binding protein 1 (Homo sapiens), sequence (Q99828 whole entry, looked up): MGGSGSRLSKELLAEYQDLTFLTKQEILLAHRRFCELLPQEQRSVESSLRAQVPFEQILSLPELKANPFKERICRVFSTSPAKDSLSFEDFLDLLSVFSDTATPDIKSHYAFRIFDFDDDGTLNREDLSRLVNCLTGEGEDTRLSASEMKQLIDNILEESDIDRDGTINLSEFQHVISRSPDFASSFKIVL

Row | Compound | Potency
1 | COc1cc(Nc2nc3c(s2)CCCC3c2ccc(F)cc2)ccc1-n1cnc(C)c1 (stereo unspecified) | inactive
2 | CCOC(=O)c1sc(NC(=O)[C@H](C(C)C)n2c(=O)[nH]c3ccccc3c2=O)nc1C | inactive
3 | COc1ccc2[nH]c3c(-c4cccc5ccccc45)nccc3c2c1 | inactive
4 | N#Cc1cnc2cnc(NCc3cccnc3)cc2c1Nc1ccc(F)c(Cl)c1 | inactive
5 | COc1cc(O)cc(/C=C/c2ccc(O[C@@H]3O[C@H](CO)[C@@H](O)[C@H](O)[C@H]3O)cc2)c1 | inactive
6 | O=C(O)c1cn(C2CC2)c2cc(N3C[C@@H]4C[C@H]3CN4)c(F)cc2c1=O | inactive
